According to PubChem BioAssay:
Calls of active or inactive are those of the source.

Assay: small-molecule binders of probe aLefty1, primary screen, biochemical, small-molecule microarray, 635/667 nm fluorescence (AID 1153);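 also: score merges spot fluorescence with signal-to-noise ratio from the scanned slide images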
Conditions: higher = more signal

Composite z-score, -0.0348:
CCOC(=O)C[C@H]1[C@H](OC(=O)c2ccc(-c3ccccc3)cc2)[C@@H](NC(=O)Cc2ccc(OC)cc2)c2cc(OCCCO)ccc2N1C(=O)Cc1ccc(OC)cc1

Composite z-score, 0.53:
COC(=O)C(CC#Cc1ccc2c(c1)[C@]1(C(=O)N2)[C@H](c2ccc(OCCO)cc2)N2[C@H](c3ccccc3)[C@H](c3ccccc3)OC(=O)[C@H]2[C@@H]1C(=O)N1CCN(c2ncccn2)CC1)C(=O)OC

Composite z-score, 0.535:
CCOC(=O)C1=CC[C@@H](c2ccccc2)N(S(=O)(=O)c2ccc(C)cc2)[C@H]1c1cccc(OC)c1

Composite z-score, 0.391:
CN1C=C(C(=O)OCCS(C)(=O)=O)C(C(=O)OCCS(C)(=O)=O)=CC(c2ccc(CO)cc2)=CC1c1cccs1 (stereo not given)

Composite z-score, -0.0302:
O=C1C2C=CC(C(O)c3ccco3)N(Nc3ccccc3)C2C(=O)N1c1ccccc1 (stereo not given)

Assay: PSAC antagonists in infected red cells, primary screen, cell-based, P. falciparum Indochina, OD700, 1 h (AID 1154)
Conditions: P. falciparum Indochina infected RBC osmotic lysis, higher = more signal, called active from +8 up or from −8 down

z-score, active:
COCCOC(=O)N1C(=O)[C@@]2(c3ccccc31)[C@H](c1ccc(OCCO)cc1)N1[C@H](c3ccccc3)[C@H](c3ccccc3)OC(=O)[C@H]1[C@@H]2C(=O)N1CCCCCCC1 22.8, C=C[C@@H](OC)[C@H](OC(=O)Nc1ccc(SC)cc1)c1ccc(OCCO)cc1 26.7, Cc1ccccc1C(O)C1C=CC2C(=O)N(c3ccccc3)C(=O)C2N1Nc1ccc([N+](=O)[O-])cc1 (stereo not given) 26.5, O=C1C2C=CC(C(O)C=Cc3ccc([N+](=O)[O-])cc3)N(Nc3ccccc3)C2C(=O)N1c1ccccc1 (stereo not given) 11, C=C[C@H](C)[C@H](OC(=O)Nc1ccc(OC)cc1)c1ccc(OCCO)cc1 12.4, CC(C)(C)OC(=O)CC[C@]1(C(=O)N2CCCCC2)COC(c2ccc(OCCCO)cc2)=N1 22.2, C=C[C@@H](C)[C@@H](OC(=O)Nc1ccc(SC)cc1)c1ccc(OCCO)cc1 29.1, C=C(/C(=C/C[C@@H](OC(=O)c1ccncc1)c1cccc(OCCO)c1)c1cnc2ccccc2c1)C(C)C 13.7, O=C(N1CCOCC1)[C@@]1(CCS(=O)(=O)c2ccccc2)N=C(c2ccc(OCCCO)cc2)O[C@H]1c1ccccc1 30.2, C=C(C)[C@@H]1CC=C(C(O)C2C=CC3C(=O)N(c4ccccc4)C(=O)C3N2Nc2ccc(C#N)cc2)CC1 (stereo not given in full) 9.15, C=C(COC)/C(=C/C[C@@H](OC(=O)c1ccncc1)c1ccccc1OCCO)c1cc(C(=O)OC)ccc1OC 23.5, CN1C=C(C(=O)OCCS(C)(=O)=O)C(C(=O)OCCS(C)(=O)=O)=CC(c2ccc(CO)cc2)=CC1c1cccs1 (stereo not given) 9.6

z-score, inactive:
CCCCCN1CC=CC23O[C@@H]4/C=C\CCC(C)OC(=O)C4[C@H]2C(=O)N(CCCCCCO)[C@@H]3C1=O (stereo not given in full) 1.25, COCCOC(=O)N1C(=O)[C@@]2(c3ccccc31)[C@H](c1ccccc1OCCO)N1[C@H](c3ccccc3)[C@H](c3ccccc3)OC(=O)[C@H]1[C@@H]2C(=O)N1CCCCCCC1 1.26, COC(=O)[C@@]1(Cc2ccc(F)cc2)[C@H]2c3cc(C(=O)N(C)C)n(Cc4c(CO)[nH]cc(C)c4=O)c3C[C@H]2CN1C(=O)c1ccccc1 0.756, COc1cc(NN2C(C(O)c3cc(OC)c(OC)c(OC)c3)C=CC3C(=O)N(c4ccccc4)C(=O)C32)cc(OC)c1OC (stereo not given) 2.73, C=CCC(OC(C)=O)[C@@H]1[C@@H](N(Cc2cccc3ccccc23)C(=O)c2cccc3ccccc23)c2cc(OCCCO)ccc2N1C(=O)c1ccc2ccccc2c1 (stereo not given in full) 0.529, COC(=O)[C@@]1(Cc2ccccc2)[C@H]2c3cc(C(=O)N4CCCC4)n(CCSCCO)c3C[C@H]2CN1C(=O)c1ccccc1 1.5, Cc1cccc([C@H]2C[C@H]3C(I)=C[C@@H]2C(=O)[C@]32CO2)c1 -0.0459, CC(=O)NCCCC[C@@H]1NC(=O)[C@H]2C[C@@H](C(=O)NCCCCCNC(=O)CS)[C@@H](c3cccc(OCCO)c3)N2C1=O 1.85, CCOC(=O)C[C@H]1[C@H](OC(=O)c2ccc(C(=O)c3ccccc3)cc2)[C@@H](NC(=O)CC(C)C)c2cc(OCCCO)ccc2N1C(=O)Cc1ccc(OC)cc1 4.38, Cc1ccccc1C(O)C1C=CC2C(=O)NC(=O)C2N1Nc1ccc(Cl)cc1Cl (stereo not given) 1.81, COc1cc2c(cc1O)C(c1ccc(CN3CCCC3)cc1)N(C)CC2 (stereo not given) 0.0334, COc1ccc([Si](C)(C)[C@@H]2[C@@H](CCn3cc([C@H](O)c4ccccc4)nn3)O[C@]3(C(=O)N(Cc4cccc(N5C(=O)c6cccc7cccc5c67)c4)c4ccccc43)[C@H]2C)cc1 1.8, COCCOC(=O)N1C(=O)[C@@]2(c3cc(C#CC4=CCCCC4)ccc31)[C@H](c1ccc(O)cc1)N1[C@H](c3ccccc3)[C@H](c3ccccc3)OC(=O)[C@H]1[C@@H]2C(=O)NC[C@H](O)c1ccccc1 1.8, CN(C)CCCCCCNC(=O)[C@@H]1C[C@@H]2C(=O)N[C@@H](CCCCN)C(=O)N2[C@@H]1c1ccc(O)cc1 0.983, Cc1ccc(N2C(=O)c3ccccc3[C@](C)(C(=O)NCc3ccccc3)[C@@H]2c2ccc(CO)cc2)nc1 2.01, O=c1cccc(-c2ccco2)o1 0.128, O=C1C2C=CC(C(O)c3cc(C(F)(F)F)cc(C(F)(F)F)c3)N(Nc3ccccc3F)C2C(=O)N1c1ccccc1 (stereo not given) 4.38, COCCCNC(=O)[C@@]1(Sc2ccc(C)cc2)CC(=O)N(C(C)C)[C@@H]1c1ccc(CO)cc1I 6.72, CC(C)C[C@@H]1NC(=O)[C@@H]2C[C@H](C(=O)NCCCCCC[N+](C)(C)C)[C@H](c3cccc(OCCO)c3)N2C1=O 6.26, O=C1C2C=CC(C(O)c3ccco3)N(Nc3ccccc3)C2C(=O)N1c1ccccc1 (stereo not given) 0.89, CCOC(=O)C[C@H]1[C@H](OC(=O)c2ccc(-c3ccccc3)cc2)[C@@H](NC(=O)Cc2ccc(OC)cc2)c2cc(OCCCO)ccc2N1C(=O)Cc1ccc(OC)cc1 4.29, CCOC(=O)C1=CC[C@@H](c2ccccc2)N(S(=O)(=O)c2ccc(C)cc2)[C@H]1c1cccc(OC)c1 0.792, COC(=O)C(CC#Cc1ccc2c(c1)[C@]1(C(=O)N2)[C@H](c2ccc(OCCO)cc2)N2[C@H](c3ccccc3)[C@H](c3ccccc3)OC(=O)[C@H]2[C@@H]1C(=O)N1CCN(c2ncccn2)CC1)C(=O)OC 4.2
